Data published in the supplement of paper PMC8975748.
Counter-ions that a name gives are not always drawn. ± gives the standard deviation of the averaged measurements.

How the values were obtained:
[1] = tested on: Saccharomyces cerevisiae BY4741 SeMeCo community; test: mean cell size (pixel area) (pixels); higher = larger cells; conditions: 10 µM; 24 h; SM minimal medium
How it was run: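 Yeast cells were fixed with paraformaldehyde, imaged by automated confocal microscopy and analysed in Harmony to obtain mean cell pixel area per well. They came from a four-plasmid fluorescent Saccharomyces cerevisiae BY4741 community, each plasmid complementing one auxotrophy and carrying a fluorescent marker. Before imaging, 70 µl of culture at OD600 = 0.3 was incubated for 24 h in SM medium in 384-well plates predosed acoustically with drug (final 10 µM). Values are means of 3 replicates. Same SeMeCo high-content imaging drug screen: Selleck FDA-approved drugs at 10 µM, 24 h in SM medium, 384-well plates, 3 replicates.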

[2] = tested on: Saccharomyces cerevisiae BY4741 SeMeCo community; test: z-score of prototroph abundance vs DMSO median; higher = larger share of this subpopulation than in DMSO controls; conditions: 10 µM; 24 h; SM minimal medium; subpopulation (auxotrophy): Prototroph
How it was run: (§1)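 A community of Saccharomyces cerevisiae BY4741 was built from four plasmids that each restored one auxotrophy and encoded a distinct fluorescent protein. Pre-grown overnight to OD600 1.0 and diluted to 0.3, it was dispensed at 70 µl into 384-well plates acoustically predosed with library drugs for a final 10 µM, and grown 24 h in minimal SM medium. Cells were then paraformaldehyde-fixed and imaged by automated confocal microscopy. Thresholds and autofluorescence correction came from single-auxotroph fluorescent strains, and each subpopulation's abundance was scored as a z-score relative to the vehicle-well median.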

[3] = tested on: Saccharomyces cerevisiae BY4741 SeMeCo community; test: z-score of subpopulation abundance vs DMSO median, subpopulation auxotrophic for M; higher = larger share of this subpopulation than in DMSO controls; conditions: 10 µM; 24 h; SM minimal medium; subpopulation (auxotrophy): M
How it was run: as §1

[4] = tested on: Saccharomyces cerevisiae BY4741 SeMeCo community; test: z-score of subpopulation abundance vs DMSO median, subpopulation auxotrophic for U; higher = larger share of this subpopulation than in DMSO controls; conditions: 10 µM; 24 h; SM minimal medium; subpopulation (auxotrophy): U
How it was run: as §1

[5] = tested on: Saccharomyces cerevisiae BY4741 SeMeCo community; test: z-score of subpopulation abundance vs DMSO median, subpopulation auxotrophic for H; higher = larger share of this subpopulation than in DMSO controls; conditions: 10 µM; 24 h; SM minimal medium; subpopulation (auxotrophy): H
How it was run: as §1

[6] = tested on: Saccharomyces cerevisiae BY4741 SeMeCo community; test: z-score of subpopulation abundance vs DMSO median, subpopulation auxotrophic for LM; higher = larger share of this subpopulation than in DMSO controls; conditions: 10 µM; 24 h; SM minimal medium; subpopulation (auxotrophy): LM
How it was run: as §1

[7] = tested on: Saccharomyces cerevisiae BY4741 SeMeCo community; test: z-score of subpopulation abundance vs DMSO median, subpopulation auxotrophic for HM; higher = larger share of this subpopulation than in DMSO controls; conditions: 10 µM; 24 h; SM minimal medium; subpopulation (auxotrophy): HM
How it was run: as §1

[8] = tested on: Saccharomyces cerevisiae BY4741 SeMeCo community; test: z-score of subpopulation abundance vs DMSO median, subpopulation auxotrophic for UM; higher = larger share of this subpopulation than in DMSO controls; conditions: 10 µM; 24 h; SM minimal medium; subpopulation (auxotrophy): UM
How it was run: as §1

[9] = tested on: Saccharomyces cerevisiae BY4741 SeMeCo community; test: z-score of subpopulation abundance vs DMSO median, subpopulation auxotrophic for HL; higher = larger share of this subpopulation than in DMSO controls; conditions: 10 µM; 24 h; SM minimal medium; subpopulation (auxotrophy): HL
How it was run: as §1

[10] = tested on: Saccharomyces cerevisiae BY4741 SeMeCo community; test: z-score of subpopulation abundance vs DMSO median, subpopulation auxotrophic for HLU; higher = larger share of this subpopulation than in DMSO controls; conditions: 10 µM; 24 h; SM minimal medium; subpopulation (auxotrophy): HLU
How it was run: as §1

[11] = tested on: Saccharomyces cerevisiae BY4741 SeMeCo community; test: z-score of subpopulation abundance vs DMSO median, subpopulation auxotrophic for HUM; higher = larger share of this subpopulation than in DMSO controls; conditions: 10 µM; 24 h; SM minimal medium; subpopulation (auxotrophy): HUM
How it was run: as §1

[12] = tested on: Saccharomyces cerevisiae BY4741 SeMeCo community; test: z-score of subpopulation abundance vs DMSO median, subpopulation auxotrophic for LUM; higher = larger share of this subpopulation than in DMSO controls; conditions: 10 µM; 24 h; SM minimal medium; subpopulation (auxotrophy): LUM
How it was run: as §1

[13] = tested on: Saccharomyces cerevisiae BY4741 SeMeCo community; test: z-score of subpopulation abundance vs DMSO median, subpopulation auxotrophic for HLUM; higher = larger share of this subpopulation than in DMSO controls; conditions: 10 µM; 24 h; SM minimal medium; subpopulation (auxotrophy): HLUM
How it was run: as §1

[14] = tested on: Saccharomyces cerevisiae BY4741 SeMeCo community; test: z-score of subpopulation abundance vs DMSO median, subpopulation auxotrophic for L; higher = larger share of this subpopulation than in DMSO controls; conditions: 10 µM; 24 h; SM minimal medium; subpopulation (auxotrophy): L
How it was run: as §1

[15] = tested on: Saccharomyces cerevisiae BY4741 SeMeCo community; test: z-score of subpopulation abundance vs DMSO median, subpopulation auxotrophic for HU; higher = larger share of this subpopulation than in DMSO controls; conditions: 10 µM; 24 h; SM minimal medium; subpopulation (auxotrophy): HU
How it was run: as §1

[16] = tested on: Saccharomyces cerevisiae BY4741 SeMeCo community; test: z-score of subpopulation abundance vs DMSO median, subpopulation auxotrophic for LU; higher = larger share of this subpopulation than in DMSO controls; conditions: 10 µM; 24 h; SM minimal medium; subpopulation (auxotrophy): LU
How it was run: as §1

[17] = tested on: Saccharomyces cerevisiae BY4741 SeMeCo community; test: z-score of subpopulation abundance vs DMSO median, subpopulation auxotrophic for HLM; higher = larger share of this subpopulation than in DMSO controls; conditions: 10 µM; 24 h; SM minimal medium; subpopulation (auxotrophy): HLM
How it was run: as §1

Structure (SMILES)	mean cell size [1]	z-score of prototroph abundance [2]	z-score of subpopulation abundance [3]	z-score of subpopulation abundance [4]	z-score of subpopulation abundance [5]	z-score of subpopulation abundance [6]	z-score of subpopulation abundance [7]	z-score of subpopulation abundance [8]	z-score of subpopulation abundance [9]	z-score of subpopulation abundance [10]	z-score of subpopulation abundance [11]	z-score of subpopulation abundance [12]	z-score of subpopulation abundance [13]	z-score of subpopulation abundance [14]	z-score of subpopulation abundance [15]	z-score of subpopulation abundance [16]	z-score of subpopulation abundance [17]
Cn1nnnc1SCC1=C(C(=O)O)N2C(=O)[C@@H](NC(=O)[C@H](OC=O)c3ccccc3)[C@H]2SC1 [Cefamandole nafate]	12.6 ± 0.23	-0.92	0.49	0.1	0.14	0.72	0.71	2.08	0.65	0.38	-0.54	0.16	0.78				
NC[C@@H]1O[C@H](O[C@H]2[C@@H](O)[C@H](O[C@@H]3[C@@H](O)[C@H](N)C[C@H](N)[C@H]3O[C@H]3O[C@H](CO)[C@@H](O)[C@H](O)[C@H]3N)O[C@@H]2CO)[C@H](N)[C@@H](O)[C@@H]1O [Paromomycin Sulfate]	12.31 ± 0.12	-0.33	1.04		0.2	1.42	1.15	-0.2	0.39	-0.44	0.69	0.8	0.85	0.88	-0.92		
O=C1c2c(O)ccc(O)c2C(=O)c2c(NCCNCCO)ccc(NCCNCCO)c21 [Mitoxantrone 2HCl]		-2.59	-14	-1.69	21.2		-7.73	-8.31	20.9	54.8	-6.42	-5.01	-2.13	5.53			
CN1CCOC(c2ccccc2)c2ccccc2C1 (stereo not drawn) [Nefopam HCl]	12.1 ± 0.25		0.02	0.26	-0.62	-0.2	-0.51	0.37	-0.63	-0.39	-0.51	-0.26	-0.19	-1.02	0.21		
NC(=O)N/N=C/c1ccc([N+](=O)[O-])o1 [Nitrofural]	12.84 ± 0.1	-0.16		-0.14	-0.29	-1.3	0.63	0.54	0	-1.14	-0.73	-0.73	0.17	-0.82	-0.42	-0.35	3.28
Clc1ccc(COC(Cn2ccnc2)c2ccc(Cl)cc2Cl)cc1 (stereo not drawn) [Econazole]	11.9 ± 0.17	-7.96	-1.6	0.12	20.3	-1.56	2.71		12.8	4.6		3.58	17.3		5.61		17.3
C[C@]12CC[C@@H]3c4ccc(O)cc4CC[C@H]3[C@@H]1CC[C@@H]2O [Estradiol]	12.7 ± 0.21	0.44	0.4	0.01	0.3	-0.16		-0.27		0.9	-0.92	0.18	1.17		-1.02		
O=C1c2cccc3c2[C@H](CCC3)CN1[C@@H]1CN2CCC1CC2 [Palonosetron HCl]	11.92 ± 0.064		-0.37		-0.32	-0.39	-0.69		-0.31	-0.05	-0.03		-0.14	-0.13	0.33		
CC1=Nc2ccc(Cl)cc2S(=O)(=O)N1 [Diazoxide]	12.4 ± 0.1	0.72	-0.76	0.16	-0.86	-1.03	-0.62		-0.72	-0.88	-0.41	-0.9	-1.32	-0.67	-0.17		
CC(C)(C)C(=O)C(Oc1ccc(Cl)cc1)n1ccnc1 (stereo not drawn) [Climbazole]	11.3 ± 0.047	-9.09	7.09	-1.3			9.21	24.4	2.46	1.28		5.42	8.88		4.67		12.1
CNCC[C@@H](Oc1ccccc1C)c1ccccc1 [Atomoxetine HCl]	12.4 ± 0.22	0.61		0.03	-0.84	0.36	-0.84		-0.43	0.11	-1.01	0.05	1.1	0.96	-0.99	0	-0.77
CC[C@@H]1/C=C(\C)C[C@H](C)C[C@H](OC)[C@H]2O[C@@](O)(C(=O)C(=O)N3CCCC[C@H]3C(=O)O[C@H](/C(C)=C/[C@@H]3CC[C@@H](O)[C@H](OC)C3)[C@H](C)[C@@H](O)CC1=O)[C@H](C)C[C@@H]2OC [Ascomycin (FK520)]					1.96	1.39	1.4	0.63	2.56	2.5	2.57		2.95	0.1	1.75	-0.23	1.57
CN1[C@@H]2CC[C@H]1C[C@@H](OC(c1ccccc1)c1ccccc1)C2 [Benztropine mesylate]	12.38 ± 0.057	1.01		-0.32	-0.75	0.22	-0.56	-0.32	0.19	-0.48	-0.47	-0.36	-0.38	0.17		-0.21	-0.44
O=c1cc(-c2ccc(O)c(O)c2)oc2cc(O)cc(O)c12 [Luteolin]	12.5 ± 0.16			0.21	0.27	0.14	-0.39	-0.52	0.22	0.05	-0.43	0.16	-0.27	1.23	1.42	0.96	-0.56
CO[C@@]1(NC(=O)CSC[C@@H](N)C(=O)O)C(=O)N2C(C(=O)O)=C(CSc3nnnn3C)CS[C@@H]21 [Cefminox Sodium]	12.6 ± 0.55	-0.58		0.77	1.45	-0.15	-0.24	0	1.62	0.47	-0.35	-0.31	-0.45	1.5		0.8	3.56
